Assay results reported in PMC5540273 (PLoS ONE, 2017).
Several values for one entry are separate records, joined by “and”; a condition that tells them apart may be missing. Identical values can stand only once. Like-named read-outs stand apart in the source and are kept apart here.

Key:
Conditions in all cases: concentration: 1 μM, replicates: in singlicate, n = 1
RIPK5 = system: RIPK5
ROCK1 = system: ROCK1
ROCK2 = system: ROCK2
ROS1 = system: ROS1
[1] = system: RPS6KA4(Kin.Dom.1-N-terminal)
[2] = system: RPS6KA4(Kin.Dom.2-C-terminal)
[3] = system: RPS6KA5(Kin.Dom.1-N-terminal)
[4] = system: RPS6KA5(Kin.Dom.2-C-terminal)
[5] = system: T1, RSK1(Kin.Dom.1-N-terminal)
T1 construct: gene RPS6KA1

[6] = system: T2, RSK1(Kin.Dom.2-C-terminal)
T2 construct: gene RPS6KA1

[7] = system: T3, RSK2(Kin.Dom.1-N-terminal)
T3 construct: gene RPS6KA3

[8] = system: T4, RSK2(Kin.Dom.2-C-terminal)
T4 construct: gene RPS6KA3

[9] = system: T5, RSK3(Kin.Dom.1-N-terminal)
T5 construct: gene RPS6KA2

[10] = system: T6, RSK3(Kin.Dom.2-C-terminal)
T6 construct: gene RPS6KA2

[11] = system: T7, RSK4(Kin.Dom.1-N-terminal)
T7 construct: gene RPS6KA6

[12] = system: T8, RSK4(Kin.Dom.2-C-terminal)
T8 construct: gene RPS6KA6

S6K1 = system: S6K1
SBK1 = system: SBK1
SGK2 = system: SGK2
SGK3 = system: SGK3
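Note: KINOMEscan kinase panel screen.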

Cc1ccc(C(=O)NCC(N)=O)cc1-n1c(C)cc(OCc2ccc(F)cc2F)c(Br)c1=O
%Inh (RIPK5): 0%
%Inh (ROCK1): 0%
%Inh (ROCK2): 0%
%Inh (ROS1): 20%
%Inh [1]: 0%
%Inh [2]: 0%
%Inh [3]: 20%
%Inh [4]: 15%
%Inh [5]: 3%
%Inh [6]: 0%
%Inh [7]: 0%
%Inh [8]: 0%
%Inh [9]: 22%
%Inh [10]: 9%
%Inh [11]: 0%
%Inh [12]: 29%
%Inh (S6K1): 3%
%Inh (SBK1): 0%
%Inh (SGK2): 0%
%Inh (SGK3): 0%

COc1ccc(Nc2ncc(C#N)c(Nc3ccccc3C(N)=O)n2)cc1N1CCN(C)CC1.Cl [GSK1558669]
%Inh (RIPK5): 98.7%
%Inh (ROCK1): 87%
%Inh (ROCK2): 91.2%
%Inh (ROS1): 97%
%Inh [1]: 100%
%Inh [2]: 97%
%Inh [3]: 98%
%Inh [4]: 44%
%Inh [5]: 99.7%
%Inh [6]: 47%
%Inh [7]: 100%
%Inh [8]: 7%
%Inh [9]: 99.7%
%Inh [10]: 11%
%Inh [11]: 100%
%Inh [12]: 50%
%Inh (S6K1): 99.9%
%Inh (SBK1): 93.9%
%Inh (SGK2): 58%
%Inh (SGK3): 95.3%

Cc1cccc(-c2nc(-c3ccc(S(C)(=O)=O)cc3)sc2-c2ccncc2)c1
%Inh (RIPK5): 18%
%Inh (ROCK1): 16%
%Inh (ROCK2): 0%
%Inh (ROS1): 23%
%Inh [1]: 0%
%Inh [2]: 3%
%Inh [3]: 11%
%Inh [4]: 9%
%Inh [5]: 0%
%Inh [6]: 34%
%Inh [7]: 0%
%Inh [8]: 25%
%Inh [9]: 0%
%Inh [10]: 4%
%Inh [11]: 30%
%Inh [12]: 15%
%Inh (S6K1): 12%
%Inh (SBK1): 1%
%Inh (SGK2): 0%
%Inh (SGK3): 12%

COCCNC(=O)c1ccc(-c2cc(C(=O)NC3CC3)cc(F)c2C)cc1 [GW868318]
%Inh (RIPK5): 38%
%Inh (ROCK1): 37%
%Inh (ROCK2): 47%
%Inh (ROS1): 5%
%Inh [1]: 36%
%Inh [2]: 6%
%Inh [3]: 18%
%Inh [4]: 21%
%Inh [5]: 21%
%Inh [6]: 18%
%Inh [7]: 40%
%Inh [8]: 29%
%Inh [9]: 16%
%Inh [10]: 0%
%Inh [11]: 41%
%Inh [12]: 0%
%Inh (S6K1): 29%
%Inh (SBK1): 48%
%Inh (SGK2): 20%
%Inh (SGK3): 21%

Cc1c2ccc(N(C)c3ccnc(Nc4cccc(S(N)(=O)=O)c4)n3)cc2nn1Cc1ccccc1.Cl.Cl [GW787226]
%Inh (RIPK5): 28%
%Inh (ROCK1): 48%
%Inh (ROCK2): 0%
%Inh (ROS1): 62%
%Inh [1]: 18%
%Inh [2]: 0%
%Inh [3]: 0%
%Inh [4]: 0%
%Inh [5]: 0%
%Inh [6]: 19%
%Inh [7]: 18%
%Inh [8]: 0%
%Inh [9]: 0%
%Inh [10]: 0%
%Inh [11]: 6%
%Inh [12]: 0%
%Inh (S6K1): 65%
%Inh (SBK1): 0%
%Inh (SGK2): 0%
%Inh (SGK3): 0%

CN(C(=O)c1ccc(-c2cc(-c3c[nH]nc3-c3ccccn3)ccn2)cc1)C1CCOCC1 [GW810083]
%Inh (RIPK5): 0%
%Inh (ROCK1): 31%
%Inh (ROCK2): 20%
%Inh (ROS1): 0%
%Inh [1]: 0%
%Inh [2]: 0%
%Inh [3]: 0%
%Inh [4]: 0%
%Inh [5]: 0%
%Inh [6]: 0%
%Inh [7]: 6%
%Inh [8]: 20%
%Inh [9]: 0%
%Inh [10]: 16%
%Inh [11]: 0%
%Inh [12]: 53%
%Inh (S6K1): 0%
%Inh (SBK1): 0%
%Inh (SGK2): 8%
%Inh (SGK3): 0%

Cn1ccc2ncnc(Oc3ccc(NC(=O)Nc4ccncc4)c(Cl)c3)c21
%Inh (RIPK5): 0%
%Inh (ROCK1): 0%
%Inh (ROCK2): 0%
%Inh (ROS1): 0%
%Inh [1]: 0%
%Inh [2]: 0%
%Inh [3]: 13%
%Inh [4]: 0%
%Inh [5]: 0%
%Inh [6]: 0%
%Inh [7]: 0%
%Inh [8]: 0%
%Inh [9]: 0%
%Inh [10]: 0%
%Inh [11]: 0%
%Inh [12]: 0%
%Inh (S6K1): 0%
%Inh (SBK1): 0%
%Inh (SGK2): 2%
%Inh (SGK3): 0%

O=C(NCCNc1ccnc(Nc2ccc(F)cc2)n1)Nc1ccccc1F [GSK1379880]
%Inh (RIPK5): 0%
%Inh (ROCK1): 40%
%Inh (ROCK2): 9%
%Inh (ROS1): 0%
%Inh [1]: 4%
%Inh [2]: 0%
%Inh [3]: 0%
%Inh [4]: 15%
%Inh [5]: 1%
%Inh [6]: 0%
%Inh [7]: 0%
%Inh [8]: 0%
%Inh [9]: 0%
%Inh [10]: 0%
%Inh [11]: 0%
%Inh [12]: 2%
%Inh (S6K1): 9%
%Inh (SBK1): 41%
%Inh (SGK2): 0%
%Inh (SGK3): 0%

Cc1nnc(-c2ccc3ncc(-c4ccc(S(C)=O)cc4)n3c2)o1 (stereo not drawn)
%Inh (RIPK5): 21%
%Inh (ROCK1): 28%
%Inh (ROCK2): 9%
%Inh (ROS1): 0%
%Inh [1]: 0%
%Inh [2]: 9%
%Inh [3]: 0%
%Inh [4]: 2%
%Inh [5]: 0%
%Inh [6]: 27%
%Inh [7]: 7%
%Inh [8]: 4%
%Inh [9]: 0%
%Inh [10]: 31%
%Inh [11]: 0%
%Inh [12]: 19%
%Inh (S6K1): 0%
%Inh (SBK1): 0%
%Inh (SGK2): 13%
%Inh (SGK3): 0%

NCCNS(=O)(=O)c1ccc(-c2ccnc3[nH]ccc23)cc1 [GSK977617]
%Inh (RIPK5; 1 µM): 3% and 0%
%Inh (ROCK2): 99.8%
%Inh (ROS1; 1 µM): 65% and 43%
%Inh ([1]; 1 µM): 48% and 33%
%Inh ([2]; 1 µM): 99.2% and 98.5%
%Inh ([3]; 1 µM): 47% and 33%
%Inh ([4]; 1 µM): 97.6% and 94.8%
%Inh ([5]; 1 µM): 62% and 27%
%Inh ([6]; 1 µM): 63% and 41%
%Inh ([7]; 1 µM): 79% and 60%
%Inh [8]: 0%
%Inh ([9]; 1 µM): 40% and 14%
%Inh ([10]; 1 µM): 29% and 22%
%Inh ([11]; 1 µM): 54% and 23%
%Inh ([12]; 1 µM): 48% and 37%
%Inh (S6K1; 1 µM): 71% and 73%
%Inh (SBK1; 1 µM): 79% and 57%
%Inh (SGK2; 1 µM): 24% and 4%
%Inh (SGK3; 1 µM): 57% and 44%

Cl.Cl.Cl.Fc1ccc(-c2ncn(C3CCNCC3)c2-c2ccnc(Nc3ccccc3)n2)cc1 [SB-238039]
%Inh (RIPK5; 1 µM): 82% and 61%
%Inh (ROCK1; 1 µM): 27% and 0%
%Inh (ROCK2; 1 µM): 32% and 9%
%Inh (ROS1): 0%
%Inh ([1]; 1 µM): 16% and 4%
%Inh ([2]; 1 µM): 0% and 4%
%Inh ([3]; 1 µM): 36% and 11%
%Inh ([4]; 1 µM): 23% and 0%
%Inh [5]: 0%
%Inh ([6]; 1 µM): 64% and 35%
%Inh ([7]; 1 µM): 41% and 35%
%Inh ([8]; 1 µM): 16% and 0%
%Inh ([9]; 1 µM): 0% and 15%
%Inh ([10]; 1 µM): 18% and 32%
%Inh ([11]; 1 µM): 19% and 0%
%Inh ([12]; 1 µM): 88% and 80%
%Inh (S6K1; 1 µM): 5% and 0%
%Inh (SBK1; 1 µM): 36% and 0%
%Inh (SGK2): 2%
%Inh (SGK3; 1 µM): 8% and 12%
